In the library only some 1.4% were active in any assay of this set; here they are far more common.
OPRM1-OPRD1 ag = OPRM1-OPRD1 heterodimerization agonism; P35372+P41143; cells, luminescence; activation, % at 9.3 µM; 0.3% of 340,000 active; AID 504326; in the data active means activation above about 18%;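 further: 0% = vehicle-treated cells and 100% = reference agonist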
beta cell repl = MIN6 beta-cell proliferation induction | MIN6 cells proliferation, ATPlite luminescence, 48 h; cells starved in 0.2% serum; 100% = growth in 10% serum | proliferation, % at 10 µM | 0.29% of 330,000 active | AID 2380;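 active means compounds whose signal lies at least 3.5 SD above the mean of all wells on their plate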;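 further: 0% = DMSO-treated cells in low-serum medium and 100% = 10% serum control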
HTR5A inv ctr = HTR5A inverse agonism, opioid heterodimer counter-screen. P47898. HTR5A cell line, luminescence. inhibition, % at 9.3 µM. 0.083% of 340,000 active; in the data active means inhibition mostly above about 23%, no sharp cut-off; inactive means mostly below about 18%;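 further: 0% = cells with DMSO and 100% = no-cell wells with DMSO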
HTR5A ag ctr = HTR5A agonism, opioid heterodimer counter-screen; P47898; AID 504692; HTR5A agonist assay, luminescence, cell-based; activation, % at 9.3 µM; 0.61% of 340,000 active; in the data active means activation mostly above about 9.5%, no sharp cut-off; inactive means mostly below about 7.6%;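 further: 0% = cells with vehicle only and 100% = reference agonist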
MOR-DOR inv ag = inverse agonists of human mu-delta opioid receptor heterodimerization; cell-based MOR-DOR heterodimer luminescence, inverse agonism; AID 504357; inhibition, % at 9.3 µM; 0.21% of 340,000 active; P35372+P41143; in the data active means inhibition above about 22%, passing the limit was not always enough;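 further: 0% = cells with DMSO and 100% = wells without cells with DMSO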
pCIP destab = p/CIP protein destabilization. F442A p/CIP-EGFP cells, EGFP fluorescence, 16 h. decrease of EGFP signal, % at 10 µM. 0.01% of 290,000 active. AID 1984;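 active means EGFP signal decrease of at least 30% at 10 µM or well 3 SD below plate mean, unless failing retest; inactive means the rest, including hits failing retest or dose response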
Target sequence (Q05BA5 1-1403): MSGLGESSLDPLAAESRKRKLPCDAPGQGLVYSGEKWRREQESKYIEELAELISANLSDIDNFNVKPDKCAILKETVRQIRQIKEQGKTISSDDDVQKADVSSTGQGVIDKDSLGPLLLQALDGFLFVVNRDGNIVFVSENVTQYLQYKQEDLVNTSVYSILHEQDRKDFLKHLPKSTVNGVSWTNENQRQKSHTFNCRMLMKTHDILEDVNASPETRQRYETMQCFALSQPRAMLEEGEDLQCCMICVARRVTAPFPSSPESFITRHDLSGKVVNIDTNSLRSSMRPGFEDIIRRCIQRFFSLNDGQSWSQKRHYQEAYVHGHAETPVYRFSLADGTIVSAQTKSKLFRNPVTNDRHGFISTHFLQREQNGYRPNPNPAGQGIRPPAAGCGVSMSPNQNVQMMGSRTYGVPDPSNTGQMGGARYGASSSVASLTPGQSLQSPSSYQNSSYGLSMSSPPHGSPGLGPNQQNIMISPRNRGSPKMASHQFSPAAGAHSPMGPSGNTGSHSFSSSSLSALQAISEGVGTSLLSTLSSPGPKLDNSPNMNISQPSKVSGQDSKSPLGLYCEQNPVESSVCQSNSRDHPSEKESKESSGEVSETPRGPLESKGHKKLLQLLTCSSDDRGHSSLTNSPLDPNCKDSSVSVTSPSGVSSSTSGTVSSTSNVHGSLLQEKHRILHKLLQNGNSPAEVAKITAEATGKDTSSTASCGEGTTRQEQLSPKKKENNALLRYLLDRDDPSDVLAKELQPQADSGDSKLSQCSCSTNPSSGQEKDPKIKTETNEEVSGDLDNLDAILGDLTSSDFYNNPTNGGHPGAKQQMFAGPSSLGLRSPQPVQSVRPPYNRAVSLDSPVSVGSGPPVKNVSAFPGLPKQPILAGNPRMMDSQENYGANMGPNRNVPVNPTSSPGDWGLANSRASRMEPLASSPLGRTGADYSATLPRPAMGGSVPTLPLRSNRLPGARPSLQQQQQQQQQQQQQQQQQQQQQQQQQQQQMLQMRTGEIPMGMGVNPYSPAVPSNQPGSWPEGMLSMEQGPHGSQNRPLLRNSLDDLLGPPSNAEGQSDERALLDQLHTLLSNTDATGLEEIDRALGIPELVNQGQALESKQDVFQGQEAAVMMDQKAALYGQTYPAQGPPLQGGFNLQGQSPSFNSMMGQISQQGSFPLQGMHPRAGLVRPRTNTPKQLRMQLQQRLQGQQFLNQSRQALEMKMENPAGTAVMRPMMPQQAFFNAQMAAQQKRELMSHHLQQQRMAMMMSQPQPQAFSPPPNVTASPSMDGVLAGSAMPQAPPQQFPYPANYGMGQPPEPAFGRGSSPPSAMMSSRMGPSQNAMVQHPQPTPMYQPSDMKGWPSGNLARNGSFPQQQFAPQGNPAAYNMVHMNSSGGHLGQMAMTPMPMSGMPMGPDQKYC
* = called active by the depositor; . = not tested or not shown.

SMILES	OPRM1-OPRD1 ag	beta cell repl	HTR5A inv ctr	HTR5A ag ctr	MOR-DOR inv ag	pCIP destab
CCOC(=O)C1=C(O)/C(=C/c2ccc(CNC(=O)C(=O)Nc3ccc(C)cc3)o2)N=C1C	0	-2	-6	14*	-2	-6
CCN1C(Nc2ccccc2)=NC[C@@H]1C	0	6	-6	13*	-1	-3
COCC(C)NC(=O)c1cc2cccc([N+](=O)[O-])c2[nH]1 (stereo unspecified)	-1	-2	3	-3	5	4
CN(C)S(=O)(=O)c1ccc(C(=O)OCC(=O)N2CC3(C)CC2CC(C)(C)C3)cc1 (stereo unspecified)	1	-1	-31	13*	-2	.
CC(=O)c1cccc(NC(=O)c2cc(-c3ccc(F)cc3)on2)c1	0	-1	7	10*	3	-9
COc1ccc(-c2nc3c(c(SCC(=O)N4CCOCC4)n2)COC(C)(C)C3)cc1	-3	-3	-12	0	13	-8
N#Cc1c(-c2ccccc2)cc(-c2ccccc2)nc1SCc1nnc(-c2ccccc2)o1	1	2	3	13*	-6	3
CCn1c(=O)cc(OCC(=O)NCCc2cccc(C)c2)c2ccccc21	-1	-2	-32	12*	5	3
CN(C)CCCN(C(=O)c1ccc(S(=O)(=O)N(C)C)cc1)c1nc2cc3c(cc2s1)OCO3	-3	-1	-5	2	17	-5
COc1cc(C(=O)Nc2ccc(C)cc2)c2ccccc2n1	3	-3	-7	2	-13	-8
COc1ccc(Oc2nccc(-c3ccccc3)c2C#N)cc1	0	-4	-15	11*	0	-15
Cc1cccc(NC(=O)CN2CCOCC2)c1C	0	-3	-36	9.8*	-2	-17
CCOc1ccc(NC(=O)CSc2nc3c([nH]c4ccccc43)c(=O)n2C)cc1	-1	-4	16	-5	6	1
COc1ccc(NC(=O)c2ccc(-c3csc(C)n3)cc2)cc1	1	-2	-15	4	-7	-8
CC(OC(=O)COc1ccc(C#N)cc1)C(=O)Nc1ccc(Cl)cn1 (stereo unspecified)	-2	-3	-6	2	12	.
CCn1c(SCC(=O)Nc2sccc2C(N)=O)nnc1C1CC1	-1	1	-31	13*	4	.
CCCSC1=C(C#N)C(c2ccc(OC)cc2)C2=C(CC(C)(C)CC2=O)N1 (stereo unspecified)	-1	0	-40	11*	3	-9
Clc1ccccc1/C=N/NC1=Nc2cccc3cccc1c23	11	-3	-15	12*	-77	-5
CCOCCCNc1ncnc2c1nc1n2CCCC1	-3	-3	4	-1	12	10
O=C(Nc1cccc(C(F)(F)F)c1)c1sc(Cl)nc1C(F)(F)F	4	-4	-35	9.4*	-18	-16
CCOc1cc(/C=C2\C(=O)N(Cc3ccc(C)cc3)C(C)=C2C(=O)OC)ccc1O	2	-4	-40	16*	-10	-3
COc1cccc(C(=O)O/N=C(\N)c2ccc([N+](=O)[O-])cc2)c1OC	14	-3	-16	13*	-78	-3
COc1ccc(CCNS(=O)(=O)c2ccc3c(c2)NC(=O)CS3)cc1OC	-2	-1	0	11*	10	-13
Cc1ccc(NC2=Nc3ccccc3CC2)cc1	8	0	-8	-4	-46	-10
CC(=O)NC1CC2CCCC(C1)N2Cc1ccc(C)cc1 (stereo unspecified)	-2	-1	-3	14*	12	-10
SMILES	OPRM1-OPRD1 ag	beta cell repl	HTR5A inv ctr	HTR5A ag ctr	MOR-DOR inv ag	pCIP destab
CC(NC(=O)COC(=O)c1nc(Cl)ccc1Cl)c1ccccc1 (stereo unspecified)	-3	2	-7	2	14	.
Cc1ccc(NC(=O)c2ccccc2)cc1	1	-1	-18	0	-3	-6
CCOc1ccc(NC(=O)c2cc(OC)nc3ccccc23)cc1	-1	-4	-46	12*	4	5
COc1ccccc1N(CC(O)CN1CCCC1)S(=O)(=O)c1ccccc1 (stereo unspecified)	-2	0	-54	1	14	12
O=C(Nc1ccccc1)C1C2/C=C\CCCCC21 (stereo unspecified)	4	1	-45	-3	-26	-2
Cn1c2ccccc2c2nnc(NN)nc21	1	-3	12	-5	-5	3
O=C(CSc1nc2ccccc2c(=O)[nH]1)c1ccc(O)c(O)c1	0	-3	10	6	2	6
NS(=O)(=O)c1cccc(C(=O)OCC(=O)NC2CCCc3ccccc32)c1 (stereo unspecified)	2	-2	2	1	-6	.
Cc1ccccc1C(=O)c1ccc2c(c1)n(C)c(=O)n2C	0	-2	19	12*	-2	3
C[C@H](CO)N1C[C@H](C)[C@@H](CN(C)C(=O)NC2CCCCC2)Oc2ccc(NS(C)(=O)=O)cc2C1=O	-1	-2	1	1	4	.
C1CCC(c2nn3c(-c4n[nH]c5c4CCC5)nnc3s2)CC1	0	-1	-3	1	1	2
O=C(NNC(=O)c1ccccc1[N+](=O)[O-])c1cccs1	-3	-2	-8	3	15	-14
C=CCNc1cc(F)ccc1S(=O)(=O)NCC=C	-3	.	-4	1	16	.
O=C(COC(=O)CNC(=O)c1sc2ccccc2c1Cl)NC1CCS(=O)(=O)C1 (stereo unspecified)	-1	0	-1	-3	10	.
CCCOc1ccc(CNC(=O)C2CCN(c3nnc(N4CCCC4=O)s3)CC2)cc1	1	-3	-5	-2	-3	2
CN(CC(=O)Nc1sccc1C(N)=O)S(=O)(=O)c1ccc(Cl)cc1	-1	-2	-14	5	3	.
CC(C)Oc1ccc(CNC(=O)Cn2ccc3cc(S(=O)(=O)N4CCCC4)ccc32)cc1	-1	1	-31	8.3*	4	-10
CC(C)c1ccc(OCC(=O)NNC(=S)NC(=O)c2cccs2)c(Br)c1	-3	-7	1	12*	16	-3
COc1ccc(CNC(=O)COC(=O)c2ccc(F)c(S(=O)(=O)N3CCOCC3)c2)cc1	-1	-2	-12	3	4	.
O=C(NCc1cccs1)C1CCN(S(=O)(=O)c2cccc3cccnc23)CC1	0	-2	-41	14*	1	-3
CC(c1ccccc1)C1CC(=O)N(c2ccccc2)C1=O (stereo unspecified)	-7	1	36*	-12	35*	1
O=C1CCc2cc(S(=O)(=O)N3CCN(c4cccc(C(F)(F)F)c4)CC3)ccc2N1	25*	0	-28	13*	-126	-2

Screens: PubChem BioAssay, several laboratories
